Source: PMC7862700, “An all-to-all approach to the identification of sequence-specific readers for epigenetic DNA modifications on cytosine”

How the values were obtained:
Assay in all cases: DAPPL (digital affinity profiling via proximity ligation, sequencing); 10 mM Tris-HCl pH 7.5, 50 mM NaCl, 1 mM DTT, 4% glycerol, room temperature, 30 min; GST-TFs on glutathione beads, 16-mer random dsDNA library, 0.1% formaldehyde crosslink after washing; high values mean tight binding
[1] = target: T1, FEV (Homo sapiens, UniProt Q99581 1-238); conditions: protein: recombinant; tags: N-terminal GST; dsDNA, one strand shown
T1 sequence: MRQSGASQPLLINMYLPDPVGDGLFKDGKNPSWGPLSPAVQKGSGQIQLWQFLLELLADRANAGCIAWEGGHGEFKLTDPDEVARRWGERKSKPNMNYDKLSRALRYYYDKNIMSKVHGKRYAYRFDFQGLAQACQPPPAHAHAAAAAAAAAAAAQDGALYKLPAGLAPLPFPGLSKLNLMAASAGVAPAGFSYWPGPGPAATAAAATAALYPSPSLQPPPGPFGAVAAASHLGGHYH
Method in brief: (§1)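 Yeast served to express human transcription factors as GST fusions, which were then captured on glutathione beads and labelled with DNA barcodes. Pooled with a tag-only sample, they were incubated with 200 nmole of a 16-mer random double-stranded DNA library for 30 min at room temperature in Tris/NaCl/DTT/glycerol buffer, washed, crosslinked with 0.1% formaldehyde, ligated by proximity, amplified by PCR and sequenced. Dividing each hexamer's read frequency for a factor by its frequency for the tag-only sample gives the binding signal.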

[2] = target: ETV5 (Homo sapiens, UniProt P41161 1-510); conditions: protein: recombinant; tags: N-terminal GST; dsDNA, one strand shown
Method in brief: as §1

[3] = target: HSF1 (Homo sapiens, UniProt Q00613 1-529); conditions: protein: recombinant; tags: N-terminal GST; chain copies: 3; dsDNA, one strand shown
Method in brief: as §1

[4] = target: T2, SPIC (Homo sapiens, UniProt Q8N5J4 1-248); conditions: protein: recombinant; tags: N-terminal GST; dsDNA, one strand shown
T2 sequence: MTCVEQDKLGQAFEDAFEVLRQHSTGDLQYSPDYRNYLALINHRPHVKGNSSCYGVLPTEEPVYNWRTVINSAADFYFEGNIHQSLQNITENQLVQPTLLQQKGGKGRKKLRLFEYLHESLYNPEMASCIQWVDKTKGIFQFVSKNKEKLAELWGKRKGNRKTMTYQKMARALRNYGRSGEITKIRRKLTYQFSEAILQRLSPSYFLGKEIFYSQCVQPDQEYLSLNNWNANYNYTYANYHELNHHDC
Method in brief: as §1

[5] = target: ELF4 (Homo sapiens, UniProt Q99607 1-663); conditions: protein: recombinant; tags: N-terminal GST; dsDNA, one strand shown
Method in brief: as §1

[6] = target: T3, ELK4 (Homo sapiens, UniProt P28324-2 1-405); conditions: protein: recombinant; tags: N-terminal GST; dsDNA, one strand shown
T3 sequence: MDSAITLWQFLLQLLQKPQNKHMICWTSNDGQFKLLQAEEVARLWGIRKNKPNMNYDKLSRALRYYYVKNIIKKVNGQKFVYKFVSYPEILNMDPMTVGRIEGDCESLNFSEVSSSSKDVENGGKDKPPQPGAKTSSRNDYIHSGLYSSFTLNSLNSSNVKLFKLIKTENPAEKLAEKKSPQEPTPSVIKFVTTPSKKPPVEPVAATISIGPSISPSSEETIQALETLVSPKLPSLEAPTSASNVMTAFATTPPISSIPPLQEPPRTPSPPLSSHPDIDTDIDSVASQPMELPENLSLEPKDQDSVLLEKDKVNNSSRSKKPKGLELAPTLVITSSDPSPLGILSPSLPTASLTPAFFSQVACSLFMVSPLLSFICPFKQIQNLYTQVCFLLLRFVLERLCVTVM
Method in brief: as §1

[7] = target: T4, ETV2 (Homo sapiens, UniProt O00321 1-342); conditions: protein: recombinant; tags: N-terminal GST; dsDNA, one strand shown
T4 sequence: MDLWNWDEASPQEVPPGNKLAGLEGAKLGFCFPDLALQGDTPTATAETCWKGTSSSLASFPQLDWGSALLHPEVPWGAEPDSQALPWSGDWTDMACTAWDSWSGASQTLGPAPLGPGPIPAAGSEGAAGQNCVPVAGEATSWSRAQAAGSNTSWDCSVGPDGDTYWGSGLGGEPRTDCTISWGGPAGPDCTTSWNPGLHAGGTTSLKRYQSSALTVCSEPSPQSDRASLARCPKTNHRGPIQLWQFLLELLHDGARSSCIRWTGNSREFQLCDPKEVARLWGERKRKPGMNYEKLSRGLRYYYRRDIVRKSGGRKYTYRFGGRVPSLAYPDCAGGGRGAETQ
Method in brief: as §1

[8] = target: T5, ELF3 (Homo sapiens, UniProt P78545 1-371); conditions: protein: recombinant; tags: N-terminal GST; dsDNA, one strand shown
T5 sequence: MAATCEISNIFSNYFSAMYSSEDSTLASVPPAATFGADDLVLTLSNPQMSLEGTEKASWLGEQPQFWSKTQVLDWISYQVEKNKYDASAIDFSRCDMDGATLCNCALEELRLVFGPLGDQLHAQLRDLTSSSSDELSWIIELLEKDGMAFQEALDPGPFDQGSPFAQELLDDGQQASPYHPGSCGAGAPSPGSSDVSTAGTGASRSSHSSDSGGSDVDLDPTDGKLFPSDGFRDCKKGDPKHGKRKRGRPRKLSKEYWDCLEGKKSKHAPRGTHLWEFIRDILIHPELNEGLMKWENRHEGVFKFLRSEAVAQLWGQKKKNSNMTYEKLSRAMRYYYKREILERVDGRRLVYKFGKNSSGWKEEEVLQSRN
Method in brief: as §1

[9] = target: CRX (Homo sapiens, UniProt O43186 1-299); conditions: protein: recombinant; tags: N-terminal GST; dsDNA, one strand shown
Method in brief: as §1

[10] = target: ETV1 (Homo sapiens, UniProt P50549 1-477); conditions: protein: recombinant; tags: N-terminal GST; dsDNA, one strand shown
Method in brief: as §1

CRX, sequence (O43186 whole entry): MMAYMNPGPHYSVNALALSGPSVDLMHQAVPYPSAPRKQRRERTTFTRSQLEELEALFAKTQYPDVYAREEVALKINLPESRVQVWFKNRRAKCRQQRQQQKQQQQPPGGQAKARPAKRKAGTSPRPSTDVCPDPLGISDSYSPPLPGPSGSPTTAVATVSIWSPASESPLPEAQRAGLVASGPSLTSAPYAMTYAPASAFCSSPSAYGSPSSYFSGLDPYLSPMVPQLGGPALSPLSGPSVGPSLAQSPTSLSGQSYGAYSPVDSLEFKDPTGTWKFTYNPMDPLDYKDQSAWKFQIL
ETV1, sequence (P50549 whole entry): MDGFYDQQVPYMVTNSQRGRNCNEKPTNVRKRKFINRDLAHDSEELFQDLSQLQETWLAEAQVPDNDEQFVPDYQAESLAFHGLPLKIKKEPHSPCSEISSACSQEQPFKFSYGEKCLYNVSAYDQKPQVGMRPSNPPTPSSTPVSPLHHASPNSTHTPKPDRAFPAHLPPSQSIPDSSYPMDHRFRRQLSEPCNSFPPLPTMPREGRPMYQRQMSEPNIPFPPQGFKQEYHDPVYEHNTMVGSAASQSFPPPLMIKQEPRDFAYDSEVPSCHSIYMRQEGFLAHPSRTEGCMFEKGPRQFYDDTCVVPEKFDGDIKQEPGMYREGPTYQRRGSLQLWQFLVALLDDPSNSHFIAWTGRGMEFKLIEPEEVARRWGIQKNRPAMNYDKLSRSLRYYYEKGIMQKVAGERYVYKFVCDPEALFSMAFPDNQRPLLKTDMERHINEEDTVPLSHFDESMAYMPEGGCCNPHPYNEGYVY
ETV5, sequence (P41161 whole entry): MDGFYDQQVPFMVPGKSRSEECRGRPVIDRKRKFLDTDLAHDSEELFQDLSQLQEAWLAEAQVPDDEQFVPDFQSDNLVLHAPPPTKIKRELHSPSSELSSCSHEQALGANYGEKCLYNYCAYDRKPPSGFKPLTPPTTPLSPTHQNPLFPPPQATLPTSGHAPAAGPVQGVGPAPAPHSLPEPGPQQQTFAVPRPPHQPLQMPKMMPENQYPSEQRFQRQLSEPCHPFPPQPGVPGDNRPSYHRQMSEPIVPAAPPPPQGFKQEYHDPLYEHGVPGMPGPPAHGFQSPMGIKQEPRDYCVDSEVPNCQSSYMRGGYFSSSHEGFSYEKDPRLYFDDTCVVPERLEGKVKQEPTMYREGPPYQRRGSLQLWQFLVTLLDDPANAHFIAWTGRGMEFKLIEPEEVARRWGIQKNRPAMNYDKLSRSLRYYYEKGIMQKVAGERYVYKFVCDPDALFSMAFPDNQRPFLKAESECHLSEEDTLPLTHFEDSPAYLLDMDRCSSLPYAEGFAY
ELF4, sequence (Q99607 whole entry): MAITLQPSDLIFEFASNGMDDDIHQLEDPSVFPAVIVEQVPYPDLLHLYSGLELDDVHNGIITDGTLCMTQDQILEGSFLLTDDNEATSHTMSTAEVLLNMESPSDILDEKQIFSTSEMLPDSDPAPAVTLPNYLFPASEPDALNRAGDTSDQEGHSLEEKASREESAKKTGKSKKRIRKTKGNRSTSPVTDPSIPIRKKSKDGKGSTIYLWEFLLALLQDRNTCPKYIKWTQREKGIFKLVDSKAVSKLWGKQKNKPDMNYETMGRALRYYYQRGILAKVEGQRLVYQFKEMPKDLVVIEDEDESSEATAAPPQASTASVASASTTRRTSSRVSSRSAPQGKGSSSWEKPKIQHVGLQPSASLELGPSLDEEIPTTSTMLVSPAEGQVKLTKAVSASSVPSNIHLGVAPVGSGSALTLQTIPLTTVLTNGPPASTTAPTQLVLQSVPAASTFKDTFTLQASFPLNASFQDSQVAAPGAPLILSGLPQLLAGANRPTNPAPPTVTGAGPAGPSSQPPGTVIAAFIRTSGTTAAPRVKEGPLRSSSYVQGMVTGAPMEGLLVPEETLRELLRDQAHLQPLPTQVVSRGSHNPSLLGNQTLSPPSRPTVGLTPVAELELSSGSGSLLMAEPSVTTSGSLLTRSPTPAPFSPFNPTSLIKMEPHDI
HSF1, sequence (Q00613 whole entry): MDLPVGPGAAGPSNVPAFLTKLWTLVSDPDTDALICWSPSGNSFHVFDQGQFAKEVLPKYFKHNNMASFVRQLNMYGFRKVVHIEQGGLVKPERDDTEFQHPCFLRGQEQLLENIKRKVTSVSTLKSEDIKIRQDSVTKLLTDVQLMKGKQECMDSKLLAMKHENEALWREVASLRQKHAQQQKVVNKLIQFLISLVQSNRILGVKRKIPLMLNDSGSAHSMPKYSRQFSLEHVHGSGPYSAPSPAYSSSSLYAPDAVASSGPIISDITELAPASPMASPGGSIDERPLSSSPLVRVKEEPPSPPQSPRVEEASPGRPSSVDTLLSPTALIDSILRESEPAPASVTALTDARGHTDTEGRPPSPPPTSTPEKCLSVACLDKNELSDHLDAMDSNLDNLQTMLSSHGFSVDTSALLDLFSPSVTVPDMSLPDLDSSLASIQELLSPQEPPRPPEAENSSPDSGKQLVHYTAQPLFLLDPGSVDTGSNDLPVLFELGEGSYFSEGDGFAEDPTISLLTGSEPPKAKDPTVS

| Sequence | binding signal [1] | binding signal [2] | binding signal [3] | binding signal [4] | binding signal [5] | binding signal [6] | binding signal [7] | binding signal [8] | binding signal [9] | binding signal [10] |
| --- | --- | --- | --- | --- | --- | --- | --- | --- | --- | --- |
| AATGAC | 1.47 fold enrichment (6-mer frequency, TF over GST control) | 1.35 fold enrichment (6-mer frequency, TF over GST control) | 1.22 fold enrichment (6-mer frequency, TF over GST control) | 1.36 fold enrichment (6-mer frequency, TF over GST control) | 1.37 fold enrichment (6-mer frequency, TF over GST control) | 1.35 fold enrichment (6-mer frequency, TF over GST control) | 1.4 fold enrichment (6-mer frequency, TF over GST control) | 1.49 fold enrichment (6-mer frequency, TF over GST control) | 1.16 fold enrichment (6-mer frequency, TF over GST control) | 1.4 fold enrichment (6-mer frequency, TF over GST control) |
| CCTTGA | 1.19 fold enrichment (6-mer frequency, TF over GST control) | 1.25 fold enrichment (6-mer frequency, TF over GST control) | 1.07 fold enrichment (6-mer frequency, TF over GST control) | 1.27 fold enrichment (6-mer frequency, TF over GST control) | 1.22 fold enrichment (6-mer frequency, TF over GST control) | 1.22 fold enrichment (6-mer frequency, TF over GST control) | 1.11 fold enrichment (6-mer frequency, TF over GST control) | 1.26 fold enrichment (6-mer frequency, TF over GST control) | 1.16 fold enrichment (6-mer frequency, TF over GST control) | 1.17 fold enrichment (6-mer frequency, TF over GST control) |
| CTAATC | 1.33 fold enrichment (6-mer frequency, TF over GST control) | 1.32 fold enrichment (6-mer frequency, TF over GST control) | 3.22 fold enrichment (6-mer frequency, TF over GST control) | 1.41 fold enrichment (6-mer frequency, TF over GST control) | 1.42 fold enrichment (6-mer frequency, TF over GST control) | 1.35 fold enrichment (6-mer frequency, TF over GST control) | 1.41 fold enrichment (6-mer frequency, TF over GST control) | 1.56 fold enrichment (6-mer frequency, TF over GST control) | 5.33 fold enrichment (6-mer frequency, TF over GST control) | 1.49 fold enrichment (6-mer frequency, TF over GST control) |
| TTTTAA | 1.26 fold enrichment (6-mer frequency, TF over GST control) | 1.24 fold enrichment (6-mer frequency, TF over GST control) | 1.59 fold enrichment (6-mer frequency, TF over GST control) | 1.15 fold enrichment (6-mer frequency, TF over GST control) | 1.28 fold enrichment (6-mer frequency, TF over GST control) | 1.22 fold enrichment (6-mer frequency, TF over GST control) | 1.27 fold enrichment (6-mer frequency, TF over GST control) | 1.32 fold enrichment (6-mer frequency, TF over GST control) | 2.18 fold enrichment (6-mer frequency, TF over GST control) | 1.26 fold enrichment (6-mer frequency, TF over GST control) |
| ACATAT | 1.29 fold enrichment (6-mer frequency, TF over GST control) | 1.32 fold enrichment (6-mer frequency, TF over GST control) | 1.04 fold enrichment (6-mer frequency, TF over GST control) | 1.36 fold enrichment (6-mer frequency, TF over GST control) | 1.3 fold enrichment (6-mer frequency, TF over GST control) | 1.22 fold enrichment (6-mer frequency, TF over GST control) | 1.28 fold enrichment (6-mer frequency, TF over GST control) | 1.25 fold enrichment (6-mer frequency, TF over GST control) | 1.12 fold enrichment (6-mer frequency, TF over GST control) | 1.26 fold enrichment (6-mer frequency, TF over GST control) |
| AATCTC | 1.23 fold enrichment (6-mer frequency, TF over GST control) | 1.37 fold enrichment (6-mer frequency, TF over GST control) | 2.13 fold enrichment (6-mer frequency, TF over GST control) | 1.13 fold enrichment (6-mer frequency, TF over GST control) | 1.25 fold enrichment (6-mer frequency, TF over GST control) | 1.22 fold enrichment (6-mer frequency, TF over GST control) | 1.26 fold enrichment (6-mer frequency, TF over GST control) | 1.27 fold enrichment (6-mer frequency, TF over GST control) | 2.5 fold enrichment (6-mer frequency, TF over GST control) | 1.34 fold enrichment (6-mer frequency, TF over GST control) |
| ATAGAA | 1.04 fold enrichment (6-mer frequency, TF over GST control) | 1.05 fold enrichment (6-mer frequency, TF over GST control) | 1.93 fold enrichment (6-mer frequency, TF over GST control) | 1.03 fold enrichment (6-mer frequency, TF over GST control) | 1.1 fold enrichment (6-mer frequency, TF over GST control) | 1.02 fold enrichment (6-mer frequency, TF over GST control) | 1.01 fold enrichment (6-mer frequency, TF over GST control) | 1 fold enrichment (6-mer frequency, TF over GST control) | 1.28 fold enrichment (6-mer frequency, TF over GST control) | 1.12 fold enrichment (6-mer frequency, TF over GST control) |
| TTCCGG | 8.68 fold enrichment (6-mer frequency, TF over GST control) | 6.4 fold enrichment (6-mer frequency, TF over GST control) | 1.93 fold enrichment (6-mer frequency, TF over GST control) | 5.6 fold enrichment (6-mer frequency, TF over GST control) | 5.4 fold enrichment (6-mer frequency, TF over GST control) | 4.67 fold enrichment (6-mer frequency, TF over GST control) | 5.78 fold enrichment (6-mer frequency, TF over GST control) | 5.14 fold enrichment (6-mer frequency, TF over GST control) | 1.33 fold enrichment (6-mer frequency, TF over GST control) | 6.12 fold enrichment (6-mer frequency, TF over GST control) |
